Results filed as inconclusive are left out. Unmarked numbers belong to inactive results. Active and inactive are the calls of the source. The call rests on the fitted dose curve; in most records, active means well fitted cell-killing curve with a large enough effect; inconclusive means small, poorly fitted or top-dose-only effect, or effect the other way; inactive means no such curve, though single readings can be large or run the other way.

Assay [1] can be described thus: Quantitative High-Throughput drug screen in 47 multiple myeloma cell lines against the NCATS MIPE library collection: U266_ATCC cell viability assay (AID 1919864). Further: nearly all actives have a fitted effect of over 35% in size. Put shortly:
(§1)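 500 cells/well; MIPE 4.0 drugs pin-transferred; 48 h, 37C, 5% CO2. CellTiter-Glo, 5 min RT, luminescence. Controls: DMSO 100%, media 0%.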

Assay [2] can be described thus: Quantitative High-Throughput drug screen in 47 multiple myeloma cell lines against the NCATS MIPE library collection: XG1_PLB cell viability assay (AID 1919866). Further: nearly all actives have a fitted effect of over 35% in size. In short, it runs like this: as §1
Assay [3] can be described thus: Quantitative High-Throughput drug screen in 47 multiple myeloma cell lines against the NCATS MIPE library collection: VP6_DJ cell viability assay (AID 1919867). Further: nearly all actives have a fitted effect of over 40% in size. In short, it runs like this: as §1
Assay [4] can be described thus: Quantitative High-Throughput drug screen in 47 multiple myeloma cell lines against the NCATS MIPE library collection: PE2_PLB cell viability assay (AID 1919869). Further: nearly all actives have a fitted effect of over 35% in size. In short, it runs like this: as §1
Assay [5] is described as follows: Quantitative High-Throughput drug screen in 47 multiple myeloma cell lines against the NCATS MIPE library collection: PCM6_Riken cell viability assay (AID 1919870). Further: nearly all actives have a fitted effect of over 30% in size. Put shortly:
as §1

Assay [6] can be described thus: Quantitative High-Throughput drug screen in 47 multiple myeloma cell lines against the NCATS MIPE library collection: RPMI8226_ATCC cell viability assay (AID 1919871). Further: nearly all actives have a fitted effect of over 30% in size. Put shortly: as §1
The nature of assay [7]: Quantitative High-Throughput drug screen in 47 multiple myeloma cell lines against the NCATS MIPE library collection: OPM2_DSMZ cell viability assay (AID 1919872). Further: nearly all actives have a fitted effect of over 30% in size. Put shortly:
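Myeloma cell lines, 500 cells per well, exposed to MIPE 4.0 library compounds for 48 h at 37C, 5% CO2. Viability from ATP by CellTiter-Glo luminescence; normalised to DMSO (100%) and media-only (0%) wells.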

Assay [8] in a line: Quantitative High-Throughput drug screen in 47 multiple myeloma cell lines against the NCATS MIPE library collection: KMS11_JCRBsus cell viability assay (AID 1919873). Further: nearly all actives have a fitted effect of over 50% in size. Put shortly:
as §1

Assay [9] in a line: Quantitative High-Throughput drug screen in 47 multiple myeloma cell lines against the NCATS MIPE library collection: UTMC2_PLB cell viability assay (AID 1919868). Further: nearly all actives have a fitted effect of over 55% in size. To be noted: CellTiter-Glo ATP luminescence, 48 h; viability (% of DMSO control): at 45.8 µM (top of the series). In short, it runs like this:
as §1

Assay [10] is described as follows: Quantitative High-Throughput drug screen in 47 multiple myeloma cell lines against the NCATS MIPE library collection: XG6_PLB cell viability assay (AID 1919865). Further: nearly all actives have a fitted effect of over 40% in size. In short, it runs like this:
as §1
Potency means the concentration at half of the fitted maximal effect.

As for `C=CCNC1=C2C[C@@H](C)C[C@H](OC)[C@@H](O)[C@@H](C)C=C(C)[C@H](OC(N)=O)[C@@H](OC)C=CC=C(C)C(=O)NC(=CC1=O)C2=O`, the Potency in assay [1] was 0.833 µM (active); in assay [2], 0.662 µM (active); in assay [3], 0.264 µM (active); in assay [4], 4.18 µM (active); in [5], 1.48 µM (active); in assay [6], 1.05 µM (active). In addition, the Potency in assay [7] is 2.35 µM (active); in [8], 0.059 µM (active).
Consider `CNC(=O)c1cccc(-c2ccc3c(N4CCOC[C@H]4C)nc(N4CCOC[C@H]4C)nc3n2)c1`, for which the Potency was 0.469 µM (active) in assay [1]; 0.0118 µM (active) in [2]; 0.0132 µM (active) in assay [3]; 0.059 µM (active) in assay [9]; 0.0833 µM (active) in assay [4]; 0.118 µM (active) in assay [5]. Also, the Potency was 0.0209 µM (active) in assay [6] and 0.105 µM (active) in assay [7].
Take `Nc1ccc(C(=O)Nc2cccc(-c3nc(N4CCOCC4)c4oc5ncccc5c4n3)c2)cn1`: the Potency in [1] is 20.9 µM (active); in [2], 5.9 µM (active); in assay [3], 4.18 µM (active); in assay [9], 3.32 µM (active); in [4] it was 2.09 µM (active); in assay [5], 5.9 µM (active). The values for the Potency in assay [7] and in assay [8] were 5.26 µM (active) and 6.62 µM (active), respectively.
Take `CCCCCCCCCCCCc1ccc(S(=O)(=O)Nc2nncs2)cc1`: the Potency result in assay [1], in [10], in assay [3], in assay [9], in assay [5] and in assay [7] was “inactive” throughout. Also, in [8], the Potency result is “inactive”. In [4], the Potency is 8.33 µM (active).
With `CN(C)CC(=O)N1CCC(c2ccc(NC(=O)c3ncc(C#N)[nH]3)c(C3=CCCCC3)c2)CC1`, the Potency in [1] is 8.33 µM (active); in assay [2], 16.6 µM (active); in assay [3] it was 23.5 µM (active); in assay [9] it was 18.7 µM (active); in assay [4] it was 20.9 µM (active); in [5], 14.8 µM (active). Besides, the Potency in assay [8] was 18.7 µM (active). Further, the Potency result in assay [6] and in assay [7] was “inactive” throughout.
With `NC(=O)c1ncn([C@@H]2O[C@H](CO)[C@@H](O)[C@@H]2O)c1N`, the Potency result in assay [1], in assay [10], in assay [4], in assay [5] and in [6] was “inactive” in each case.
`NC(=O)Nc1sc(-c2ccc(F)cc2)cc1C(N)=O`: the Potency in assay [1] was 13.2 µM (active); in assay [2], 0.0469 µM (active); in assay [3] it was 1.32 µM (active); in assay [4], 0.372 µM (active); in [5], 0.833 µM (active); in [6], 5.9 µM (active). The Potency in [7] is 18.7 µM (active); in [8], 4.69 µM (active).
On to `O=c1[nH]c(=O)n([C@H]2C[C@@H](O)[C@@H](CO)O2)cc1F`, for which the Potency in [1] was 23.5 µM (active); in assay [2], 9.35 µM (active); in assay [3], 18.7 µM (active); in assay [9], 10.5 µM (active); in assay [4], 14.8 µM (active); in [5], 14.8 µM (active). Further, the Potency in assay [8] is 0.526 µM (active).
Turning to `Cn1c(Nc2ccc(C(F)(F)F)cc2)nc2cc(Oc3ccnc(-c4ncc(C(F)(F)F)[nH]4)c3)ccc21`, the Potency is 6.62 µM (active) in assay [1]; 5.9 µM (active) in [10]; 13.2 µM (active) in assay [3]; 16.6 µM (active) in assay [9]; 16.6 µM (active) in assay [4]; 1.87 µM (active) in assay [5]. In addition, the Potency in assay [6] was 16.6 µM (active).
As to `O=C1c2c(O)cccc2[C@@H]([C@@H]2O[C@H](CO)[C@@H](O)[C@H](O)[C@H]2O)c2cc(CO)cc(O)c21`, the Potency result in assay [1], in [2], in assay [3], in assay [4], in assay [5] and in assay [6] was “inactive” in each case. Moreover, the Potency entry in assay [7] and in assay [8] was “inactive” in each case.
Take `Cc1cc(-c2nnc3n2CCCCC3)c(C)n1-c1ccccc1`: the Potency entry in assay [1], in assay [2], in [3], in assay [9], in assay [4] and in assay [8] was “inactive” throughout.
Turning to `N=c1ccn2c(n1)O[C@H]1[C@@H](O)[C@@H](CO)O[C@H]12`, the Potency was 18.7 µM (active) in assay [1]; 5.9 µM (active) in [2]; 18.7 µM (active) in assay [3]; 14.8 µM (active) in [9]; 0.469 µM (active) in assay [8]. The Potency result in assay [4], in assay [6] and in [7] was “inactive” each time.
Regarding `CCc1cnn2c(NCc3ccc[n+]([O-])c3)cc(N3CCCC[C@@H]3CCO)nc12`, the Potency is 0.0372 µM (active) in assay [1]; 0.0235 µM (active) in assay [2]; 0.0187 µM (active) in [3]; 0.0187 µM (active) in assay [9]; 0.0296 µM (active) in assay [4]; 0.0105 µM (active) in [5]. In addition, the Potency is 0.0372 µM (active) in assay [6], 0.0296 µM (active) in assay [7] and 0.0209 µM (active) in assay [8].
As to `CC(=O)O[C@H]1C[C@@H]2CC[C@H]3[C@H]4C[C@H]([N+]5(C)CCCCC5)[C@@H](OC(C)=O)[C@@]4(C)CC[C@@H]3[C@@]2(C)C[C@H]1N1CCCCC1`, the Potency result in [1], in assay [10], in [3], in assay [9], in assay [4] and in [5] was “inactive” throughout. Also, the Potency entry in assay [6] and in [8] was “inactive” throughout.
In the case of `C[C@H](NC(=O)[C@@H](O)c1cc(F)cc(F)c1)C(=O)N[C@@H]1C(=O)N(C)c2ccccc2-c2ccccc21`, the Potency result in [1], in assay [5], in [6] and in assay [7] was “inactive” in each case. Also, the Potency in assay [10] was 11.8 µM (active); in [2] it was 16.6 µM (active); in assay [8] it was 1.87 µM (active).
`N#CC(=Cc1ccc(O)c(O)c1)C(=O)NCc1ccccc1`: the Potency in assay [1] is 26.4 µM (active); in [10], 8.33 µM (active); in assay [3], 18.7 µM (active); in [4] it was 14.8 µM (active); in [5], 10.5 µM (active). Moreover, the Potency entry in assay [7] is “inactive”.

The values are drawn from PubChem BioAssay (NCATS).
